system: Proto-oncogene tyrosine-protein kinase receptor Ret (Homo sapiens), P07949 [V804L]; conditions: at 1 µM
Sequence (P07949 whole entry V804L): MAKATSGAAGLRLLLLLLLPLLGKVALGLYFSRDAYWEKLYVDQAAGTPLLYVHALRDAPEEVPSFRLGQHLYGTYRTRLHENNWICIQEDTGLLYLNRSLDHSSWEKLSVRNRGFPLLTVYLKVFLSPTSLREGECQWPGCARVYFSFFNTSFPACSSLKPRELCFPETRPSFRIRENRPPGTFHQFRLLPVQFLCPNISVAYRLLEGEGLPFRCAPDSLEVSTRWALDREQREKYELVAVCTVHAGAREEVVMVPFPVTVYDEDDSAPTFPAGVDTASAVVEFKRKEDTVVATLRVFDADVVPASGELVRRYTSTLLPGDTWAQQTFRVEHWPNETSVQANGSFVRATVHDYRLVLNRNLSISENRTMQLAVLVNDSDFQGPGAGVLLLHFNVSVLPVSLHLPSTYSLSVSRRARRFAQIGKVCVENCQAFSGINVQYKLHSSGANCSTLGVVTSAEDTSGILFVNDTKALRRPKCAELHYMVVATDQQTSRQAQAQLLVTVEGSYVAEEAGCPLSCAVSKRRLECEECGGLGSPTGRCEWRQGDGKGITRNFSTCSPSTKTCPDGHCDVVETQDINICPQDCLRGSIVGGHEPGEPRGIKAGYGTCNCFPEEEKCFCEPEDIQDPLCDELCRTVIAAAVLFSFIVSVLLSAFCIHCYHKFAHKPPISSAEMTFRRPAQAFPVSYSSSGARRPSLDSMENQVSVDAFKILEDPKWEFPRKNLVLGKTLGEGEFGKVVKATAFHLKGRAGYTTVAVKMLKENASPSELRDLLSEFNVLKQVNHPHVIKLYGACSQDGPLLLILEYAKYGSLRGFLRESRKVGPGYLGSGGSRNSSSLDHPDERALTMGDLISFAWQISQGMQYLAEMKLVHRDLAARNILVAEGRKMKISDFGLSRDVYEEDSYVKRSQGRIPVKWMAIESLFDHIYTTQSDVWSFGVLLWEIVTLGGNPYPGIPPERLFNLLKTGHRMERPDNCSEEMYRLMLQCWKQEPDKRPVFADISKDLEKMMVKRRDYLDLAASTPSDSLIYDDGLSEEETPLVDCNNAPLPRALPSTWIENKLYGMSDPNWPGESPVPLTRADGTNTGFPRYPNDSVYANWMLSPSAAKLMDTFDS

Structure (SMILES)	inhibition [%]
Nc1ncnc2occ(-c3ccc(NC(=O)Nc4cc(C(F)(F)F)cc(C(F)(F)F)c4)cc3)c12	77
CCn1c(-c2nonc2N)nc2c(N3CCCC3)nccc21	-0.73
CCn1c(-c2nonc2N)nc2cnc(Oc3cccc(NC(=O)c4ccc(OCCN5CCOCC5)cc4)c3)cc21	6.08
COc1ccccc1Nc1ncc(-c2ccccc2)o1	5.75
Cc1cccc(-c2n[nH]cc2-c2ccc3ncccc3n2)n1	2.72
CC1=C(C(=O)Nc2ccc3[nH]ncc3c2)C(c2ccc(F)cc2)NC(=O)N1 (stereo not drawn)	35.5
CCCN1CCC=C(c2ccc(Nc3nc(Nc4ccccc4C(N)=O)c4cc[nH]c4n3)c(C)c2)C1	58.3
CS(=O)(=O)Nc1ccc(N/C=C2\C(=O)Nc3ccccc32)cc1	66.2
CCN1CCC(CC(=O)Nc2n[nH]c3nc(-c4cccs4)c(Br)cc23)CC1	-2.04
CS(=O)(=O)CCNCc1ccc(-c2ccc3ncnc(Nc4ccc(OCc5cccc(F)c5)c(C(F)(F)F)c4)c3c2)o1	4.58
COc1ccc(-c2nn3ncccc3c2-c2ccnc(Nc3ccc(Cl)c(C(F)(F)F)c3)n2)cc1	6.71
c1cnn2ncc(-c3ccnc(Nc4ccc5c(c4)OCCO5)n3)c2c1	22
CCn1c(-c2nonc2N)nc2cncc(C(=O)N3CC[C@H](N)C3)c21	4.03
NCc1ccc(-c2nc(-c3ccc(Cl)c(O)c3)c(-c3ccncc3)[nH]2)cc1	7.47
COc1cc2ncn(-c3cc(OCc4ccccc4C(F)(F)F)c(C(N)=O)s3)c2cc1OC	34.3
COc1ccc(-c2ccncc2)cc1C(N)=O	9.41
Cc1cc(O)cc(C)c1/C=C/c1cncc(-c2nn[nH]n2)c1	9.42

Structure (SMILES)	inhibition [%]
Nc1nc(-c2ccc3c(c2)C(=Cc2cc(Br)c(O)c(Br)c2)C(=O)N3)cs1	9.79
COc1cccc(-n2ncc3c(N/N=C/c4cccc(F)c4)ncnc32)c1	9.3
COC(=O)Nc1nc2cc(Oc3ccc(NC(=O)Nc4cccc(C(=O)O)c4)cc3)ccc2[nH]1	15
Cc1nn(C)c2cc(N(C)c3ccnc(Nc4cccc(S(N)(=O)=O)c4)n3)ccc12	34.2
COc1cc2ncn(-c3cc(OCc4ccccc4Cl)c(C(N)=O)s3)c2cc1OC	26.9
CC(=O)Nc1cccc(C#Cc2cncnc2Nc2ccc(OCc3cccc(F)c3)c(Cl)c2)n1	10.2
COc1ccc(COc2ccc(Cc3cnc(N)nc3N)cc2OC)cc1	9.69
Nc1nc(-c2ccccn2)c(-c2ccc3ncccc3n2)s1	5.95
CC1=C(C(=O)Nc2ccc3[nH]ncc3c2)C(c2ccc3ccccc3c2)CC(=O)N1 (stereo not drawn)	53.2
COc1ccc(-c2coc3ncnc(N)c23)cc1	5.32
CS(=O)(=O)CCNCc1nc(-c2ccc3ncnc(Nc4ccc(F)c(Cl)c4)c3c2)cs1	11
O=C1Nc2ccc(C(=O)c3ccco3)cc2C1=Cc1cc(Cl)c(O)c(Cl)c1	74.7
COc1cc2ncn(-c3cc(O[C@H](C)c4ccccc4Cl)c(C(N)=O)s3)c2cc1OC	54.8
CS(=O)(=O)CCN(CC#N)Cc1ccc(-c2ccc3ncnc(Nc4ccc(OCc5cccc(F)c5)c(Cl)c4)c3c2)o1	3.35
CC(C)=Cc1cccc2c1/C(=N/Nc1ccc(S(N)(=O)=O)cc1)C(=O)N2	67.4
CCn1c(-c2nonc2N)nc2c(C#CC(C)(C)O)nc(OC[C@@H](N)c3ccccc3)cc21	14.4

Reference: ChEMBL document CHEMBL1961873, “Compounds: GSK PKIS; Assays: Nanosyn kinase panel” (2012)
